Reference: PubChem BioAssay AID1159580 (chemical genetic matrix, 2015)
The whole screen tested about 5,500 compounds, of which about 2,000 (36%) were called active. Inconclusive results (about 18%) are left out. Cut-off read from the data, not from the text of the source: active = normalized growth mostly below about 0.91 (no sharp cut-off); inconclusive = no clear call, values can overlap the other calls; inactive = mostly above about 0.92. This is one part of the list.

Assay: chemical genetic growth profiling, strain panel (AID 1159580);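 note: tested at 20 µM; growth read once vehicle control cultures reached saturation at 30 °C; 1 = growth at the plate median or of vehicle wells; lower values mean less growth of the strain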
Conditions: S. cerevisiae deletion strains, growth OD

Measured: normalized growth

Cn1cc(C2=C(c3ccc(Cl)cc3Cl)C(=O)NC2=O)c2ccccc21
inactive: locus YAL040C, strain CLN3, active compounds read low 1.02 | locus YCL061C, strain MRC1 (second series), active compounds read low 1.01 | locus YDR363W, strain ESC2, active compounds read low 1.01 | locus YER002W, strain NOP16, active compounds read low 0.994 | locus YMR263W, strain SAP30, active compounds read low 1.01 | locus YNL175C, strain NOP13, active compounds read low 1 | locus YNL197C, strain WHI3, active compounds read low 1 | locus YNL224C, strain SQS1, active compounds read low 1.02 | locus YNL322C, strain KRE1, active compounds read low 1 | locus YOR083W, strain WHI5 (second series), active compounds read low 1.01 | locus YPL241C, strain CIN2, active compounds read low 1.01
